According to PubChem BioAssay AID1159580 (chemical genetic matrix, 2015):
Among all 5,500 compounds or so, about 2,000 (36%) were called active. Roughly 18% stayed inconclusive and do not appear here. Rule as the data show it: active = normalized growth mostly below about 0.91 (no sharp cut-off); inconclusive = no clear call, values can overlap the other calls; inactive = mostly above about 0.92. Some of the results follow.

Assay: chemical genetic growth profiling, strain panel (AID 1159580);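 also: tested at 20 µM; growth read once vehicle control cultures reached saturation at 30 °C; 1 = growth at the plate median or of vehicle wells; lower values mean less growth of the strain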
Details: S. cerevisiae deletion strains, growth OD
[1] = locus YAL040C, strain CLN3, hits give low values
[2] = locus YCL061C, strain MRC1 (second series), hits give low values
[3] = locus YDR150W, strain NUM1, hits give low values
[4] = locus YDR363W, strain ESC2, hits give low values
[5] = locus YER002W, strain NOP16, hits give low values
[6] = locus YGR078C, strain PAC10, hits give low values
[7] = locus YNL128W, strain TEP1, hits give low values
[8] = locus YNL153C, strain GIM3, hits give low values
[9] = locus YNL175C, strain NOP13, hits give low values
[10] = locus YNL197C, strain WHI3, hits give low values
[11] = locus YNL224C, strain SQS1, hits give low values
[12] = locus YOR083W, strain WHI5 (second series), hits give low values
[13] = locus YPL241C, strain CIN2, hits give low values

Measured: normalized growth

CNCC[C@H](Oc1ccc(C(F)(F)F)cc1)c1ccccc1
inactive: [1] 0.981 | [2] 0.985 | [3] 0.993 | [4] 1.01 | [5] 1.01 | [6] 0.969 | locus YMR263W, strain SAP30, hits give low values 0.997 | [7] 1.01 | [8] 0.886 | [9] 1 | [10] 0.988 | [11] 1 | [12] 0.874 | [13] 0.982

CNCC[C@@H](Oc1ccc(C(F)(F)F)cc1)c1ccccc1
inactive: [1] 1.04 | [2] 0.977 | [3] 0.998 | [4] 0.943 | [5] 0.993 | [6] 1.01 | locus YJR075W, strain HOC1, hits give low values 0.982 | locus YMR307W, strain GAS1, hits give low values 0.999 | [7] 1.03 | [8] 1.01 | [9] 1.04 | [10] 1.01 | [11] 1.02 | locus YNL322C, strain KRE1, hits give low values 0.963 | [12] 1.01 | locus YPL055C, strain LGE1, hits give low values 0.975 | [13] 0.978
